BCR signal inh = chronic active BCR signaling inhibition; ABC-DLBCL IkBa-CBG/CBR reporter, luminescence ratio, 4 h; Potency, µM (series often up to 46.1 µM), inactives show at the highest dose activity change, negative = inhibition, hits mostly inhibitors; 340,000 compounds, 0.05% hits; active = well fitted inhibition curve with a large enough effect in the signal ratio, with a control signal flat, not every such curve was filed as active; inconclusive = small, poorly fitted or top-dose-only effect, or effect the other way, or a change in a side signal; the % refers to the signal ratio;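 also: potency is read from the fitted curve at half-maximal effect; plate controls were basal doxycycline-induced cells for no effect and cells given 10 µM MG132 for full effect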
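Cell line TMD8 (human ABC DLBCL), stably expressing tet-inducible CBG68-IkBa fusion and CBR; IMDM/0.5% FBS; cpd up to 46 uM; dox induction, 4 h, 37C/5% CO2; dual luminescence; green/red ratio; MG132 control.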
Gal4-VP16 FLuc = counter-screen for ROR gamma inhibitors: Gal4-VP16 reporter. Potency, µM (series often up to 53.6 µM), without a hit: at the highest dose activity, negative = inhibition, usual class: inhibitors. AID 2546. Drosophila S2 Gal4-VP16 UAS-luciferase, luminescence, 20 h. 310,000 compounds, 3.5% hits;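 also: Gal4-VP16 expression switched on by copper sulfate through the metallothionein promoter; potency is read from the fitted curve at half-maximal effect; % is scaled to controls: 0 for no effect and ±100 for the full control effect; nearly all actives have a fitted effect of over 50% in size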
Giardia killer = kills Giardia lamblia | Giardia lamblia trophozoite viability | activity change, % at 7.66 µM, hits read low | 340,000 compounds, 0.15% hits | AID 540267; in the data active = activity change below about -80%; inconclusive = between about -30% and that limit;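 also: parasites exposed to compound for two days anaerobically before the ATP read; % is scaled to controls: 0 for no effect and ±100 for the full control effect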
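Trophozoites 100 cells/well + cpd; 48 hrs, 37 deg C, anaerobic. ATPLite 1-Step added, 15-30 min RT, luminescence read (ATP-based viability).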
SW480 rerep = inducers of DNA re-replication in SW480 colon cancer cells. 340,000 compounds, 1.8% hits. SW480 DNA re-replication, Hoechst DNA content imaging, 48 h. Potency, µM (titrated, usually from 46.1 µM), without a hit: at the highest dose re-replication activation, most hits filed as activators; also: potency is read from the fitted curve at half-maximal effect; % of control where 0% means no effect; nearly all actives have a fitted effect of over 55% in size
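Image-based read-out: total Hoechst fluorescence of nuclei (405 nm excitation, 500-530 nm emission), with hits raising the fraction of high-intensity nuclei. SW480 colon cells incubated 48 hr with compounds at 37 C.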
MCF10A rereplic = DNA re-replication induction in MCF 10a cells; MCF 10A DNA re-replication, Hoechst nuclear intensity, 48 h; Potency, µM (highest dose often 46.1 µM), for the others: top-dose activity, positive = re-replication, most hits filed as activators; 350,000 compounds, 2.9% hits; also: potency is read from the fitted curve at half-maximal effect; % of control where 0% means no effect; nearly all actives have a fitted effect of over 50% in size
RORg inh = blocks mouse ROR gamma transcriptional activity; P51450; Drosophila S2 Gal4-RORgamma UAS-luciferase reporter, 20 h; Potency, µM (series often up to 53.6 µM), without a hit: at the top dose activity change, negative = inhibition, hits mostly inhibitors; 310,000 compounds, 5.4% hits; also: potency is read from the fitted curve at half-maximal effect; % is scaled to controls: 0 for no effect and ±100 for the full control effect; nearly all actives have a fitted effect of over 60% in size
Target sequence (P51450 whole entry, looked up, the tested form may be a part): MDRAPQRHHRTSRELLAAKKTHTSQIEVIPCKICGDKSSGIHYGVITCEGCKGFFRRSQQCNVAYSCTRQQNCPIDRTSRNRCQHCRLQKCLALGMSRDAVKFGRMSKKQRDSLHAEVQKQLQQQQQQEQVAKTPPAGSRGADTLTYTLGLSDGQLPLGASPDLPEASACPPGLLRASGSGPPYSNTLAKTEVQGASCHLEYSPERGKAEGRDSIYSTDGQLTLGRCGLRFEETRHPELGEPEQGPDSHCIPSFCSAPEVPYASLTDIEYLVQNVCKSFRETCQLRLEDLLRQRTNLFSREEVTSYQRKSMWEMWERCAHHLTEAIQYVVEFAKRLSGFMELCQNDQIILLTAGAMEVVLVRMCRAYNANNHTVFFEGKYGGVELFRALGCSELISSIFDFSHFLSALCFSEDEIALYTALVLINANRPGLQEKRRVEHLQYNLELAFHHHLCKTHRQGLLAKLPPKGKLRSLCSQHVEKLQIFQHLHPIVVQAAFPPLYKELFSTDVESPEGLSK
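Read-out: Photinus luciferase luminescence; inhibitors lower reporter signal. Insect Schneider cells with Gal4-ROR gamma fusion under metallothionein promoter, UAS reporter; 700 uM final copper sulfate induction, 20 hr, ambient temperature.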
Numbers without * were called inactive; [ ] = dose if it differs, or a comment. Only some compounds are listed: those with a hit (about 8.3% of all), similar ones and a draw of the others. Unless noted, calls follow the shape of the dose curve; as a rule, active = well fitted curve in the direction sought with a large enough effect; inconclusive = small, poorly fitted or top-dose-only effect, or another doubt; inactive = no such curve, though single readings can be large; an effect the other way counts as inactive or inconclusive.

Screening CC1(C)CC[C@]2(CO)CC[C@]3(C)C(=CCC4[C@@]5(C)CC[C@H](O)[C@@](C)(CO)C5CC[C@]43C)[C@@H]2C1 (some centres undefined) returned BCR signal inh -5.5%, Giardia killer -16.6, SW480 rerep 7.3% and MCF10A rereplic 10.3µM*.
`CCOC(=O)N1CCN(C(=O)c2c(-c3ccccc3Cl)noc2C)CC1` gave BCR signal inh 4.1%, Gal4-VP16 FLuc 1.5%, Giardia killer 15.2, SW480 rerep -30.3%, MCF10A rereplic -1.1% and RORg inh 17.0%.
Cc1cc(/C=N/NC(N)=S)c(O)c(/C=N/NC(N)=S)c1 was read as BCR signal inh inconclusive, Gal4-VP16 FLuc 0.447µM*, Giardia killer -12.9, SW480 rerep 10.3%, MCF10A rereplic -25.2% and RORg inh 0.199µM*.
Screening COC(=O)c1ccc(-n2ccnc2)cc1 returned BCR signal inh inconclusive, Gal4-VP16 FLuc inconclusive, Giardia killer 11.4, SW480 rerep 1.2%, MCF10A rereplic 0.0% and RORg inh -16.5%.
COc1cc(/C=C(/C#N)C(=O)NCCc2c[nH]c3ccccc23)ccc1OCc1ccccc1F was read as BCR signal inh 0.2%, Gal4-VP16 FLuc -3.1%, Giardia killer 7.1, SW480 rerep 3.26µM*, MCF10A rereplic 5.17µM* and RORg inh -17.4%.
Screening Cc1ccccc1C(=O)NNC(=S)NC(=O)c1cccs1 returned BCR signal inh inconclusive, Gal4-VP16 FLuc 12.6µM*, Giardia killer -6.6, SW480 rerep 5.7%, MCF10A rereplic -14.4% and RORg inh 7.94µM*.
CCNc1nc(NCC)nc(N/N=C/c2ccc([N+](=O)[O-])o2)n1 was read as BCR signal inh inconclusive, Gal4-VP16 FLuc -10.4%, Giardia killer -82.0*, SW480 rerep inconclusive, MCF10A rereplic 10.2% and RORg inh inconclusive.
Screening COc1ccc(/C=N/Nc2nc3ccccc3[nH]2)cc1OC returned BCR signal inh inconclusive, Gal4-VP16 FLuc 0.8%, Giardia killer 5.4, SW480 rerep -8.7%, MCF10A rereplic -3.1% and RORg inh -28.6%.
Screening Cc1sc(N/N=C/C=C/c2ccccc2)nc1-c1ccccc1 returned BCR signal inh 7.2%, Gal4-VP16 FLuc inconclusive, Giardia killer 4.8, SW480 rerep 13.7%, MCF10A rereplic inconclusive and RORg inh 3.55µM*.
`COc1ccc(OCC(=O)N2N=C(C)CC2(O)C(F)(F)F)cc1` (centres undefined) gave BCR signal inh 0.6%, Gal4-VP16 FLuc inconclusive, Giardia killer -9.3, SW480 rerep -18.2%[1.84 µM], MCF10A rereplic -32.6% and RORg inh 6.31µM*.
Screening Cc1nnc(SC(C)C(=O)Nc2ncc(Cl)cc2Cl)n1Cc1ccccc1 (centres undefined) returned BCR signal inh -8.3%, Gal4-VP16 FLuc 28.2µM*, Giardia killer -10.6, SW480 rerep -5.9%, MCF10A rereplic -2.1% and RORg inh inconclusive.
Screening O=C(NNc1nc2ccc(Cl)cc2s1)c1cc(-c2cccs2)nc2ccccc12 returned BCR signal inh inconclusive, Gal4-VP16 FLuc inconclusive, Giardia killer 5.2, SW480 rerep inconclusive, MCF10A rereplic 18.4µM* and RORg inh 1.12µM*.
`N#Cc1cccc(NC(=O)CCN2C(=O)C3CCCCC3C2=O)c1` (centres undefined) gave BCR signal inh 4.2%, Giardia killer -3.5, SW480 rerep -6.4% and MCF10A rereplic 3.8%.
O=C(N/N=C/c1c[nH]c2ccccc12)c1ccccc1Cl was read as BCR signal inh inconclusive, Gal4-VP16 FLuc 29.6%, Giardia killer 13.9, SW480 rerep -3.1%, MCF10A rereplic -0.6% and RORg inh 4.2%.

Screening data deposited in PubChem by National Center for Advancing Translational Sciences (NCATS).
